# Measurements: PubChem BioAssay (EPA / NIEHS)
# Where “and” joins values, the source holds several entries; their conditions need not be identical. Identical values can stand only once. Calls of active or inactive are those of the source. How the source made its calls: active means hit-call score of the fitted dose curve at least 0.9, where 1 is the maximum; inactive means score below 0.9.
# Columns and labels:
# [1] = ATG_DR4_LXR_CIS: Attagene CIS-FACTORIAL HepG2 Assay for human Liver X Receptor (LXR), DR4 submotif (AID 2282929); conditions: HepG2 Attagene DR4 cis-reporter, mRNA transcription; AC50: actives raise or lower the signal unless noted; outcome: actives raise or lower the signal unless noted
# Method in brief: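 Transiently transfected HepG2 liver cells; cis-regulated reporters; 24 h dosing. RT-PCR plus CE read-out of reporter mRNA. DMSO baseline, bidirectional curve fitting.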
# [2] = target: Aryl hydrocarbon receptor (Homo sapiens) (UniProt P35869); assay: ATG_Ahr_CIS: Attagene CIS-FACTORIAL HepG2 Assay for human Aryl Hydrocarbon Receptor (Ahr) (AID 2282930); conditions: HepG2 AhR cis-factorial reporter transcription; actives raise or lower the signal
# Method in brief: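 Endogenous factor activity is tracked through cis-promoter reporter units transfected into HepG2 cells. Transcript levels at 24 h are read by fluorescent RT-PCR and capillary electrophoresis, with activity in either direction scored relative to DMSO.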
# [3] = ATG_AP_1_CIS: Attagene CIS-FACTORIAL HepG2 Assay for human Activator Protein 1 (AP-1) (AID 2282931); conditions: HepG2 Attagene cis-factorial AP-1 reporter mRNA; actives raise or lower the signal
# Method in brief: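 We transfected HepG2 cells transiently with a set of cis-regulated reporter transcription units, dosed them for 24 h, and quantified reporter mRNA via RT-PCR and capillary electrophoresis, scoring gain or loss of signal relative to DMSO.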
# [4] = ATG_AP_2_CIS: Attagene CIS-FACTORIAL HepG2 Assay for human Activator Protein 2 (AP-2) (AID 2282932); conditions: HepG2 AP-2 cis-reporter, Attagene transcription factor profiling; AC50: actives raise or lower the signal unless noted; outcome: actives raise or lower the signal unless noted
# Method in brief: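 HepG2 cells transiently transfected with cis-element reporter units and exposed for 24 h. Reporter mRNA measured by RT-PCR, FAM labelling, HpaI digestion and capillary electrophoresis. Changes in either direction fitted relative to DMSO.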
# [5] = ATG_BRE_CIS: Attagene CIS-FACTORIAL HepG2 Assay for human Bone Morphogenetic Protein (BMP) Response Element (BRE) (AID 2282933); conditions: HepG2 BMP response element reporter, Attagene transcription factor profiling; actives raise or lower the signal
# Method in brief: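 HepG2 cells transiently transfected with multiplexed cis-element reporter units were dosed with chemical for 24 h. Reporter mRNA was measured by RT-PCR with fluorescent labelling, HpaI digestion and capillary electrophoresis; bidirectional fitting relative to DMSO.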
# [6] = target: Retinoic acid receptor alpha (Homo sapiens) (UniProt P10276); assay: ATG_DR5_RAR_CIS: Attagene CIS-FACTORIAL HepG2 Assay for human Retinoic Acid Receptor Alpha (RARE), DR5 submotif (AID 2282934); conditions: HepG2 Attagene cis-factorial RARE DR5 reporter, mRNA; actives raise or lower the signal;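 on AC50: reporter responds to endogenous RAR alpha beta and gamma in HepG2 not RARA alone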
# Method in brief: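 After 24 h of chemical exposure, transiently transfected HepG2 cells were lysed for total RNA; the DR5-regulated reporter transcript was quantified via RT-PCR and capillary electrophoresis, with activity fitted bidirectionally against DMSO.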
# [7] = target: Transcription factor E2F1 (Homo sapiens) (UniProt Q01094); assay: ATG_E2F_CIS: Attagene CIS-FACTORIAL HepG2 Assay for human E2F Transcription Factor 1 (AID 2282935); conditions: HepG2 Attagene cis-reporter, E2F reporter RNA transcripts; actives raise or lower the signal
# Method in brief: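 Endogenous E2F1 activity read through cis-promoter reporter units transfected into HepG2. After 24 h compound treatment, reporter mRNA measured by RT-PCR, HpaI digestion and capillary electrophoresis. Bidirectional fit versus DMSO.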
# [8] = ATG_E_Box_CIS: Attagene CIS-FACTORIAL HepG2 Assay for human Enhancer Box (E-box) (AID 2282936); conditions: HepG2 E-box cis-reporter transcription, actives raise or lower the signal
# Method in brief: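 HepG2 cells transiently transfected with multiplexed cis-element reporter units, dosed 24 h; reporter mRNA quantified by RT-PCR, 6-FAM labelling, HpaI digestion and capillary electrophoresis. E-box (USF1) signal fitted bidirectionally vs DMSO.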
# [9] = ATG_M_61_CIS: Attagene CIS-FACTORIAL HepG2 Assay for M61 Transcription Factor (Internal Marker) (AID 2282937); conditions: HepG2 Attagene CIS-FACTORIAL M61 internal marker reporter; actives raise or lower the signal
# Method in brief: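 Multiplexed reporter mRNA assay, HepG2 human hepatoma cells, 24 h treatment. Signal: FAM-labelled, HpaI-digested RT-PCR fragments by CE. Fit: bidirectional, baseline DMSO.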
# [10] = ATG_EGR_CIS: Attagene CIS-FACTORIAL HepG2 Assay for human Early Growth Response 1 (EGR1) (AID 2282938); conditions: HepG2 Attagene CIS-FACTORIAL EGR reporter mRNA; actives raise or lower the signal
# Method in brief: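 Multiplexed cis-reporter system in human hepatoma HepG2 cells, transiently transfected. Cells are dosed for 24 h; reporter transcripts are amplified, fluorescently tagged and sized by capillary electrophoresis, with DMSO as negative control.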
# [11] = ATG_ERE_CIS: Attagene CIS-FACTORIAL HepG2 Assay for Estrogen Response Element (ERE) (AID 2282940); conditions: HepG2 ERE cis-reporter, Attagene RNA transcript; actives raise or lower the signal
# Method in brief: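 HepG2 cells transiently transfected with cis-promoter-driven multiplexed reporter transcription units report endogenous TF activity. After 24 h compound exposure, reporter mRNA is quantified by RT-PCR with capillary electrophoresis fluorescence; bidirectional fitting versus DMSO baseline.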
# [12] = ATG_Ets_CIS: Attagene CIS-FACTORIAL HepG2 Assay for human Erythroblast Transformation Specific (ETS) (AID 2282941); conditions: HepG2 ETS cis-reporter transcription; AC50: actives raise or lower the signal unless noted; outcome: actives raise or lower the signal unless noted
# Method in brief: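 Steps: transfect HepG2 with multiple reporter units; treat compound 24 h; isolate RNA, DNase-treat, reverse-transcribe; PCR-amplify, label with 6-FAM, digest with HpaI; separate by capillary electrophoresis. Activity fitted both directions versus DMSO.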
# [13] = ATG_FoxO_CIS: Attagene CIS-FACTORIAL HepG2 Assay for human Forkhead box O (FoxO) (AID 2282943); conditions: HepG2 Attagene cis-reporter, FoxO element, mRNA; actives raise or lower the signal
# Method in brief: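 Transfected HepG2 reporter cells exposed to test chemical for 24 h; reporter RNA measured by reverse transcription, PCR and fluorescent capillary electrophoresis; curves fitted for increases and decreases against DMSO.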
# [14] = ATG_GLI_CIS: Attagene CIS-FACTORIAL HepG2 Assay for human Zinc Finger Protein GLI1 (AID 2282945); conditions: HepG2, Attagene cis-factorial reporter mRNA, GLI element; actives raise or lower the signal
# Method in brief: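 Transiently transfected HepG2 cells report endogenous transcription factor activity via cis-element-driven reporter units. After 24 h compound exposure, reporter mRNA was measured by RT-PCR with capillary electrophoresis; bidirectional fitting against DMSO baseline.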
# [15] = target: Bile acid receptor (Homo sapiens) (UniProt Q96RI1); assay: ATG_IR1_CIS: Attagene CIS-FACTORIAL HepG2 Assay for human Nuclear Receptor Subfamily 1 Group H Member 4 (NR1H4), IR1 submotif (AID 2282946); conditions: IR1 reporter transcription, actives raise or lower the signal
# Method in brief: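 HepG2 cells transiently transfected with multiple cis-promoter-driven reporter units to measure endogenous transcription factor activity; 24 h exposure. Reporter mRNA read by RT-PCR, FAM labelling, HpaI digestion and capillary electrophoresis. Bidirectional fit versus DMSO.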
# [16] = ATG_GRE_CIS: Attagene CIS-FACTORIAL HepG2 Assay for human Glucocorticoid Response Elements (GRE) (AID 2282947); conditions: HepG2 GRE cis-reporter, Attagene multiplex mRNA; AC50: actives raise or lower the signal unless noted; outcome: actives raise or lower the signal unless noted
# Method in brief: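 Transiently transfected HepG2 cells carrying GRE cis-reporter units (endogenous TF activity) dosed 24 h; reporter mRNA quantified by RT-PCR, 6-FAM labelling, HpaI digestion and capillary electrophoresis. Bidirectional fit versus DMSO baseline.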
# [17] = ATG_ISRE_CIS: Attagene CIS-FACTORIAL HepG2 Assay for human Interferon Regulatory Factor 1 (IRF1) binding to an Interferon-Stimulated Response Element (ISRE) (AID 2282948); conditions: HepG2 ISRE cis-reporter (Attagene), mRNA transcription readout; actives raise or lower the signal
# Method in brief: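 Transfected HepG2 (multiple reporter transcription units, cis elements) dosed 24 h. RNA → oligo(dT) RT → PCR → 6-FAM primer extension → HpaI → CE. DMSO = negative control/baseline.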
# [18] = target: Hepatocyte nuclear factor 3-beta (Homo sapiens) (UniProt Q9Y261); assay: ATG_FoxA2_CIS: Attagene CIS-FACTORIAL HepG2 Assay for human Forkhead box A2 (FOXA2) (AID 2282942); conditions: HepG2 cis-reporter transcription factor activity, 24 h; actives raise or lower the signal
# Method in brief: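 Multiplexed cis-element reporter assay in transiently transfected HepG2. Twenty-four hours post-dosing, RNA was reverse-transcribed, amplified, FAM-labelled, HpaI-digested and separated by CE. Activity gain or loss relative to DMSO.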
# [19] = ATG_GATA_CIS: Attagene CIS-FACTORIAL HepG2 Assay for human GATA Binding Protein (AID 2282944); conditions: HepG2 GATA cis-element reporter, Attagene multiplex mRNA; actives raise or lower the signal
# Method in brief: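 HepG2 cells transiently transfected with multiplexed cis-element reporter units reflecting endogenous transcription factor activity; reporter mRNA measured after 24 h dosing by RT-PCR, 6-FAM labeling, HpaI digestion and capillary electrophoresis. Bidirectional fitting versus DMSO baseline.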
# [20] = ATG_M_19_CIS: Attagene CIS-FACTORIAL HepG2 Assay for M19 Transcription Factor (Internal Marker) (AID 2282939); conditions: HepG2 Attagene CIS-FACTORIAL M19 internal marker reporter; actives raise or lower the signal
# Method in brief: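 HepG2 cells transiently transfected with cis-regulated multiple reporter transcription units were dosed for 24 h; reporter mRNA was quantified by RT-PCR, 6-FAM primer-extension labelling, HpaI digestion and capillary electrophoresis, with bidirectional fitting against DMSO baseline.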
# Sequence of Bile acid receptor (Homo sapiens) (Q96RI1 whole entry, looked up): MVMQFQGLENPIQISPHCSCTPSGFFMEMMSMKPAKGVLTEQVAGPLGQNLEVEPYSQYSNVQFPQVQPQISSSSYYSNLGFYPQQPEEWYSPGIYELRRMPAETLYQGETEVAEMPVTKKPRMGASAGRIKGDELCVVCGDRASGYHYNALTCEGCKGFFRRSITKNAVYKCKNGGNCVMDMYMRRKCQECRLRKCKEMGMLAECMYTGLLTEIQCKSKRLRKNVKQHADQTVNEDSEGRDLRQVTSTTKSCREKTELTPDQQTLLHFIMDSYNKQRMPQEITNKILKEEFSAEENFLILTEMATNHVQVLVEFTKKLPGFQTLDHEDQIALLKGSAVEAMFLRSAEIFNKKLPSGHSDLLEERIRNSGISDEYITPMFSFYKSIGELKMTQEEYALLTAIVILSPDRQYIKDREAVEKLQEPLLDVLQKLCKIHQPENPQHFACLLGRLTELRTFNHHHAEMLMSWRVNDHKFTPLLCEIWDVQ
# Sequence of Transcription factor E2F1 (Homo sapiens) (Q01094 whole entry, looked up): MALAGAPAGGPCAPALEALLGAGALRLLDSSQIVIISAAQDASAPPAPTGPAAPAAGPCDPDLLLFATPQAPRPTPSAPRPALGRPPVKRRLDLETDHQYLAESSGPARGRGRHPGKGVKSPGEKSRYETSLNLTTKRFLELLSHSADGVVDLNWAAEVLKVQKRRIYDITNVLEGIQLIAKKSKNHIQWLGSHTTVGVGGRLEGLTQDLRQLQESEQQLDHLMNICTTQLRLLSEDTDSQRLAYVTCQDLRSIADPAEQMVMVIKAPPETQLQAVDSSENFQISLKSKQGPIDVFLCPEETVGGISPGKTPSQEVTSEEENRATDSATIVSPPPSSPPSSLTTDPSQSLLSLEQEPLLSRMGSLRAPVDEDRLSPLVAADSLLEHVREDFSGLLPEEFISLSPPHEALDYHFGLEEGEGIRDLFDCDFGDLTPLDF
# Sequence of Hepatocyte nuclear factor 3-beta (Homo sapiens) (Q9Y261 whole entry, looked up): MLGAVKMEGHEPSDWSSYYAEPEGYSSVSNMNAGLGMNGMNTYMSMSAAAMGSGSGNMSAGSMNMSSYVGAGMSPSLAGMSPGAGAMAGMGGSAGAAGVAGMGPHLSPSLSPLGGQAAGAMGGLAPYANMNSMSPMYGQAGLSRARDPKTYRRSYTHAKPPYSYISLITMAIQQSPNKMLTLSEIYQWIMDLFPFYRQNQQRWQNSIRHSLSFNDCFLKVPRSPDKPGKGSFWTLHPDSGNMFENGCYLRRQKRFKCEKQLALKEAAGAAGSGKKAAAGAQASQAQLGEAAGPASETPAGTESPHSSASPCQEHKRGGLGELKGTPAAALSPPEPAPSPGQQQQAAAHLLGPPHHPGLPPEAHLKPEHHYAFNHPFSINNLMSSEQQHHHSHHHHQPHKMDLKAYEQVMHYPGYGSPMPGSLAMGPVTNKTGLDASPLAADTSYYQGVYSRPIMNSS
# Sequence of Aryl hydrocarbon receptor (Homo sapiens) (P35869 whole entry, looked up): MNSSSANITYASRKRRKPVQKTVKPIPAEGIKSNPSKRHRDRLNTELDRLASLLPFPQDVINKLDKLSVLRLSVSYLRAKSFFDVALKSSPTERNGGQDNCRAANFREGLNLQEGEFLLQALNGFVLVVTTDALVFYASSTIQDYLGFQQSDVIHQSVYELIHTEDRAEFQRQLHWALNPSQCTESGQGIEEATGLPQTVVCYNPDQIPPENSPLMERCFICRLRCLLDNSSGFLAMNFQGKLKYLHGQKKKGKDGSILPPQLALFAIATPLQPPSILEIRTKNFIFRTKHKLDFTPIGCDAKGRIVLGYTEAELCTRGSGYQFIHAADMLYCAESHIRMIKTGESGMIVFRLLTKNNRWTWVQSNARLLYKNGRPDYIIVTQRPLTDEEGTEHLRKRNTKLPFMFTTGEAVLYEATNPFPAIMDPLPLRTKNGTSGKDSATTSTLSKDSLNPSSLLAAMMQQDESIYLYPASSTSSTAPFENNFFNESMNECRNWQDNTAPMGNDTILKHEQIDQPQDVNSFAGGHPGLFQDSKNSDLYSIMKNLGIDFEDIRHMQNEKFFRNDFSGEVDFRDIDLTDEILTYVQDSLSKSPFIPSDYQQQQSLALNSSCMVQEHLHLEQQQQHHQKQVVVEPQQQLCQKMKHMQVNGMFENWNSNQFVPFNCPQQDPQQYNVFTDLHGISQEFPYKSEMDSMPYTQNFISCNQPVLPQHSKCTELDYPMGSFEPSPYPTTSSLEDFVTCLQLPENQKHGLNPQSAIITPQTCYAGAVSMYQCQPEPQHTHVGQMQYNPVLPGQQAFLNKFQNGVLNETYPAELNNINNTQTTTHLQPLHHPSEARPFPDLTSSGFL
# Sequence of Retinoic acid receptor alpha (Homo sapiens) (P10276 whole entry, looked up): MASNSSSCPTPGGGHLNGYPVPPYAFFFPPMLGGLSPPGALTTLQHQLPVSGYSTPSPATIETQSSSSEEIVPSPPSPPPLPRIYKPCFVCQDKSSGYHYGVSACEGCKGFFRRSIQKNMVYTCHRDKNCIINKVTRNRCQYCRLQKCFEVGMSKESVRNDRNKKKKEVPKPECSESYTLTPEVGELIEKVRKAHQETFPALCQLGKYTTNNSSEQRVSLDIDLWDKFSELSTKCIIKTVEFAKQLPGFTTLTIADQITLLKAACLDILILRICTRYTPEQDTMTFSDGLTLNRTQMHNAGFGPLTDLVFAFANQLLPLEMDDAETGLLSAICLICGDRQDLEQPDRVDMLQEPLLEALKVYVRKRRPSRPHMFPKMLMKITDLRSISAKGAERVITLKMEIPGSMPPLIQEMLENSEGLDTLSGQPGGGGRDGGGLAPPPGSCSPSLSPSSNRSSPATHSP
structure (smiles),measurement,setting,value
CCCCCCCCCCCC[N+](C)(C)CCCCCCCCCCCC,outcome,[1],inactive
same,outcome,[2],inactive
same,outcome,[3],inactive
same,AC50,[4],168 µM (active)
same,outcome,[5],inactive
same,outcome,[6],inactive
same,outcome,[7],inactive
same,outcome,[8],inactive
same,outcome,[9],inactive
same,outcome,[10],inactive
same,outcome,[11],inactive
same,AC50,[12],36.3 µM (active)
same,outcome,[13],inactive
same,outcome,[14],inactive
same,outcome,[15],inactive
same,outcome,[16],inactive
same,AC50,[17],100 µM (active)
CC1CCC(CO)CC1 (stereo not given),outcome,[1],inactive
same,outcome,[2],inactive
same,outcome,[3],inactive
same,outcome,[4],inactive
same,outcome,[6],inactive
same,outcome,[7],inactive
same,outcome,[8],inactive
same,outcome,[9],inactive
same,outcome,[10],inactive
same,AC50,[11],20 µM (active) and 27.1 µM (active)
same,outcome,[12],inactive
same,outcome,[18],inactive
same,outcome,[13],inactive
same,outcome,[19],inactive
same,outcome,[14],inactive
same,outcome,[16],inactive
same,outcome,[17],inactive
CCCCCCCCCCCC,outcome,[1],inactive
same,outcome,[2],inactive
same,outcome,[3],inactive
same,outcome,[4],inactive
same,outcome,[5],inactive
same,outcome,[6],inactive
same,outcome,[7],inactive
same,outcome,[8],inactive
same,outcome,[9],inactive
same,outcome,[10],inactive
same,outcome,[12],inactive
same,outcome,[18],inactive
same,outcome,[13],inactive
same,outcome,[19],inactive
same,outcome,[14],inactive
same,outcome,[16],inactive
same,outcome,[17],inactive
FC1(F)C=CC(F)(F)C1(F)F,outcome,[1],inactive
same,outcome,[2],inactive
same,outcome,[3],inactive
same,outcome,[4],inactive
same,outcome,[5],inactive
same,outcome,[6],inactive
same,outcome,[8],inactive
same,outcome,[9],inactive
same,outcome,[10],inactive
same,outcome,[11],inactive
same,outcome,[12],inactive
same,outcome,[18],inactive
same,outcome,[13],inactive
same,outcome,[19],inactive
same,outcome,[14],inactive
same,outcome,[15],inactive
same,outcome,[16],inactive
same,outcome,[17],inactive
O=P(O)(O)CCC(F)(F)C(F)(F)C(F)(F)C(F)(F)C(F)(F)C(F)(F)F,outcome,[1],inactive
same,outcome,[2],inactive
same,outcome,[3],inactive
same,outcome,[4],inactive
same,outcome,[5],inactive
same,outcome,[6],inactive
same,outcome,[8],inactive
same,outcome,[9],inactive
same,outcome,[10],inactive
same,outcome,[20],inactive
same,outcome,[11],inactive
same,outcome,[12],inactive
same,outcome,[18],inactive
same,outcome,[13],inactive
same,outcome,[19],inactive
same,outcome,[14],inactive
same,outcome,[15],inactive
same,outcome,[16],inactive
same,outcome,[17],inactive
C=CC(=O)OCCC(F)(F)C(F)(F)C(F)(F)C(F)(F)C(F)(F)C(F)(F)C(F)(F)C(F)(F)F,outcome,[1],inactive
same,outcome,[2],inactive
same,outcome,[3],inactive
same,outcome,[4],inactive
same,AC50,[6],15.2 µM (active)
same,outcome,[7],inactive
same,outcome,[8],inactive
same,outcome,[9],inactive
same,outcome,[10],inactive
same,outcome,[20],inactive
same,AC50,[11],22.6 µM (active)
same,outcome,[12],inactive
same,outcome,[18],inactive
same,outcome,[13],inactive
same,outcome,[19],inactive
same,outcome,[14],inactive
same,outcome,[15],inactive
same,outcome,[16],inactive
same,outcome,[17],inactive
O=C(CCCN1CCC(O)(c2ccc(Cl)cc2)CC1)c1ccc(F)cc1,outcome,[1],inactive
same,outcome,[2],inactive
same,AC50,[3],60.1 µM (active)
same,outcome,[4],inactive
same,outcome,[5],inactive
same,AC50,[8],22 µM (active)
same,outcome,[9],inactive
same,AC50,[10],33.4 µM (active)
same,outcome,[12],inactive
same,outcome,[18],inactive
same,AC50,[13],52.7 µM (active)
same,AC50,[19],52.8 µM (active)
same,outcome,[14],inactive
same,AC50,[16],52 µM (active)
same,outcome,[17],inactive
FC(F)(F)C1(F)C(F)(F)C(F)(F)C(F)(F)C1(F)F,outcome,[1],inactive
same,outcome,[2],inactive
same,outcome,[3],inactive
same,outcome,[4],inactive
same,outcome,[5],inactive
same,outcome,[6],inactive
same,outcome,[8],inactive
same,outcome,[9],inactive
same,outcome,[10],inactive
same,outcome,[20],inactive
same,outcome,[11],inactive
same,outcome,[12],inactive
same,outcome,[18],inactive
same,outcome,[13],inactive
same,outcome,[14],inactive
same,outcome,[15],inactive
same,outcome,[16],inactive
same,outcome,[17],inactive
